Test results as given in PubChem BioAssay (EPA / NIEHS).
Records with an inconclusive call do not appear. Active and inactive are the calls of the source. The calls were made as follows: active = hit-call score of the fitted dose curve at least 0.9, where 1 is the maximum; inconclusive = response in the unintended direction; inactive = score below 0.9.

Key:
[1] = biological target: human Peroxisome Proliferator-activated Receptor alpha (PPARa), PPARA (gene 5465) (UniProt Q07869); experiment: ATG_PPARa_TRANS: Attagene TRANS-FACTORIAL HepG2 Assay for human Peroxisome Proliferator-activated Receptor alpha (PPARa) (AID 2283001);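 as to AC50: potency for gain of reporter signal over DMSO so agonist or activator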
human Peroxisome Proliferator-activated Receptor alpha (PPARa), PPARA (gene 5465), sequence (Q07869 whole entry, looked up, the tested form may be a part): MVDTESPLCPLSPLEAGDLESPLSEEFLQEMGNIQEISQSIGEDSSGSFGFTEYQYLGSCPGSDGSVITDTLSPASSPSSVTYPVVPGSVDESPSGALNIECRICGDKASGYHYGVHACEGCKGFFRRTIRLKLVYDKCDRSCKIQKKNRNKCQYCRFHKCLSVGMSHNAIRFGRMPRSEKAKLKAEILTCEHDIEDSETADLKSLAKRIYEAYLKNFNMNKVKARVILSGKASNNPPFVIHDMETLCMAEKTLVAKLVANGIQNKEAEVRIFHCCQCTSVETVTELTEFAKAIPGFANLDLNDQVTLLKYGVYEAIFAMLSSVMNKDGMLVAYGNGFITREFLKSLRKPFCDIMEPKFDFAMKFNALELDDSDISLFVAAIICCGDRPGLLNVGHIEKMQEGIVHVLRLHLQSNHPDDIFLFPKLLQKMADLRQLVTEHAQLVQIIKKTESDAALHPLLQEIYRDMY
Summary of the method: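 Read-out is fluorescence of reporter cDNA fragments resolved by capillary electrophoresis after RT-PCR. Human HepG2 liver cells carried transfected PPARa-Gal4 chimera and GAL4-UAS reporter units, treated 24 h; activity scored as increase over DMSO.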

[2] = biological target: human Retinoic Acid Receptor beta (RARb), RARB (gene 5915) (UniProt P10826); experiment: ATG_RARb_TRANS: Attagene TRANS-FACTORIAL HepG2 Assay for human Retinoic Acid Receptor beta (AID 2283004)
human Retinoic Acid Receptor beta (RARb), RARB (gene 5915), sequence (P10826 whole entry, looked up, the tested form may be a part): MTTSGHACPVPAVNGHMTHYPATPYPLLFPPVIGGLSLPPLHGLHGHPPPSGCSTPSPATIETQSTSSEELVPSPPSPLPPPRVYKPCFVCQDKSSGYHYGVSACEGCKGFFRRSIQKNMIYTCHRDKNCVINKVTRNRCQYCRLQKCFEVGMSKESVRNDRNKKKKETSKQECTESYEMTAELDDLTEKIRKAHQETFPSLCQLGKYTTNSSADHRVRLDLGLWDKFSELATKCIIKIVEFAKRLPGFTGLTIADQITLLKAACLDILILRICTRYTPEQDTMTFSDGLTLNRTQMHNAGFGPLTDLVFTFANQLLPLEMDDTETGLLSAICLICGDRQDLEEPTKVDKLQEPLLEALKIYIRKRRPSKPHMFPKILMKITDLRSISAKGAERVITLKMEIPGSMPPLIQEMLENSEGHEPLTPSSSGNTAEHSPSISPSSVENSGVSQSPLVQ
Summary of the method: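 Fluorescent capillary-electrophoresis detection of GAL4-UAS reporter mRNA defines the endpoint, with induction over DMSO-treated wells scored as activity. Transiently transfected human hepatoma HepG2 cells expressing exogenous NR–Gal4 proteins are exposed to test chemicals for 24 h.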

[3] = biological target: Retinoic acid receptor alpha (Homo sapiens) (UniProt P10276); experiment: ATG_RARa_TRANS: Attagene TRANS-FACTORIAL HepG2 Assay for human Retinoic Acid Receptor alpha (RARa) (AID 2283005)
Retinoic acid receptor alpha (Homo sapiens), sequence (P10276 whole entry, looked up, the tested form may be a part): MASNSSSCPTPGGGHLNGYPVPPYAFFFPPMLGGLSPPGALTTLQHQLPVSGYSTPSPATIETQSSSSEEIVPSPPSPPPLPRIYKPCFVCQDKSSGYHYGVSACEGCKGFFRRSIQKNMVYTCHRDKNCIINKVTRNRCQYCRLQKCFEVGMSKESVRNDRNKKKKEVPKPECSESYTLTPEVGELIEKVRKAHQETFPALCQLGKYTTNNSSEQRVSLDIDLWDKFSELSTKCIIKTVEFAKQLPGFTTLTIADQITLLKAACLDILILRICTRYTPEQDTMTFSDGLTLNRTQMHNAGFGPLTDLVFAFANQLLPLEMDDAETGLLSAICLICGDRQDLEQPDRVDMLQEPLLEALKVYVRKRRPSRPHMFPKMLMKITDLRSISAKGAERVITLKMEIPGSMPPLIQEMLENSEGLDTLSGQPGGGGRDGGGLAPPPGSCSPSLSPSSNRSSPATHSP
Summary of the method: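 Reporter transcripts, measured by RT-PCR with fluorescent labeling and capillary electrophoresis after 24 h dosing, reflect activity of an exogenous human RARa–GAL4 fusion in transiently transfected HepG2. Fitted for increase relative to DMSO.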

[4] = biological target: human Retinoic Acid Receptor gamma (RARg), RARG (gene 5916) (UniProt P13631); experiment: ATG_RARg_TRANS: Attagene TRANS-FACTORIAL HepG2 Assay for human Retinoic Acid Receptor gamma (RARg) (AID 2283009)
human Retinoic Acid Receptor gamma (RARg), RARG (gene 5916), sequence (P13631 whole entry, looked up, the tested form may be a part): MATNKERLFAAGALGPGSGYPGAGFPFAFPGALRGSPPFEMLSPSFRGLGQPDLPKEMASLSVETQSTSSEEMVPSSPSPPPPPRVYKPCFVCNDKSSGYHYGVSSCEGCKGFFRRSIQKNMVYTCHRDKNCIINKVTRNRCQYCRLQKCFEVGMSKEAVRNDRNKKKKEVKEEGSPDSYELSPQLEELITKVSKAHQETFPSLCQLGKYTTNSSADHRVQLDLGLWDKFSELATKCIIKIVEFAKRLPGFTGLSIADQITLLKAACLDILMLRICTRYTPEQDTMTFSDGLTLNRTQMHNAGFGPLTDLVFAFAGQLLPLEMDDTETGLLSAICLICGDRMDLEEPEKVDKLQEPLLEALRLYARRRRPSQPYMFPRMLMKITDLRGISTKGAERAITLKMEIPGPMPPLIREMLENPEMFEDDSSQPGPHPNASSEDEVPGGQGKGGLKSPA
Summary of the method: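 HepG2 transiently transfected with GAL4-UAS reporter units and chimeric NR-Gal4 constructs; 24 h compound exposure. Reporter mRNA quantified by RT-PCR, FAM labeling, HpaI digestion and capillary electrophoresis; gain-of-signal versus DMSO.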

[5] = biological target: human Retinoid X Receptor beta (RXRb), RXRB (gene 6257) (UniProt P28702); experiment: ATG_RXRb_TRANS: Attagene TRANS-FACTORIAL HepG2 Assay for human Retinoid X Receptor beta (RXRb) (AID 2283013)
human Retinoid X Receptor beta (RXRb), RXRB (gene 6257), sequence (P28702 whole entry, looked up, the tested form may be a part): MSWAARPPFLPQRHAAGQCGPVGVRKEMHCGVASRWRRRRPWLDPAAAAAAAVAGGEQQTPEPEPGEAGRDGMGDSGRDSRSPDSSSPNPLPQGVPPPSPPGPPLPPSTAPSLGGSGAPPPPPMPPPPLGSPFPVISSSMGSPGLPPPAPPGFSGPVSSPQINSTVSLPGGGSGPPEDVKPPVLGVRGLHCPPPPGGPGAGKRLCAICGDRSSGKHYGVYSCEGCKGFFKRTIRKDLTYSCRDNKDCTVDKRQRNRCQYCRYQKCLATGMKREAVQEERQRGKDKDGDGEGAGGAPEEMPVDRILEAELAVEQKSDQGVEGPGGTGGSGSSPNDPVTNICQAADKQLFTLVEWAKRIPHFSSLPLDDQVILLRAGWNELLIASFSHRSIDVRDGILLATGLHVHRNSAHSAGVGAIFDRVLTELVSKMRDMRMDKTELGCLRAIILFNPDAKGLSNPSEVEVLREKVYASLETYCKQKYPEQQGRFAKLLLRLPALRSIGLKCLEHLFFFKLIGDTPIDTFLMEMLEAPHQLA
Summary of the method: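 HepG2 cells were transiently transfected with multiplexed GAL4-UAS reporters and a chimeric RXRb-Gal4 construct, then exposed for 24 h. Reporter mRNA was quantified by RT-PCR, FAM labeling, HpaI digestion and capillary electrophoresis; gain of signal was scored against DMSO.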

[6] = biological target: human RAR-related Orphan Receptor beta (RORb), RORB (gene 6096) (UniProt Q92753); experiment: ATG_RORb_TRANS: Attagene TRANS-FACTORIAL HepG2 Assay for human RAR-related Orphan Receptor beta (RORb) (AID 2283010)
Summary of the method: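 HepG2 cells transiently transfected with GAL4-UAS reporter units expressing chimeric NR-Gal4 protein; reporter mRNA measured 24 h after dosing by RT-PCR, 6-FAM labelling and capillary electrophoresis. Gain-of-signal fitted relative to DMSO baseline.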

[7] = biological target: human RAR-related Orphan Receptor gamma (RORg), RORC (gene 6097) (UniProt P51449); experiment: ATG_RORg_TRANS: Attagene TRANS-FACTORIAL HepG2 Assay for human RAR-related Orphan Receptor gamma (RORg) (AID 2283011)
human RAR-related Orphan Receptor gamma (RORg), RORC (gene 6097), sequence (P51449 whole entry, looked up, the tested form may be a part): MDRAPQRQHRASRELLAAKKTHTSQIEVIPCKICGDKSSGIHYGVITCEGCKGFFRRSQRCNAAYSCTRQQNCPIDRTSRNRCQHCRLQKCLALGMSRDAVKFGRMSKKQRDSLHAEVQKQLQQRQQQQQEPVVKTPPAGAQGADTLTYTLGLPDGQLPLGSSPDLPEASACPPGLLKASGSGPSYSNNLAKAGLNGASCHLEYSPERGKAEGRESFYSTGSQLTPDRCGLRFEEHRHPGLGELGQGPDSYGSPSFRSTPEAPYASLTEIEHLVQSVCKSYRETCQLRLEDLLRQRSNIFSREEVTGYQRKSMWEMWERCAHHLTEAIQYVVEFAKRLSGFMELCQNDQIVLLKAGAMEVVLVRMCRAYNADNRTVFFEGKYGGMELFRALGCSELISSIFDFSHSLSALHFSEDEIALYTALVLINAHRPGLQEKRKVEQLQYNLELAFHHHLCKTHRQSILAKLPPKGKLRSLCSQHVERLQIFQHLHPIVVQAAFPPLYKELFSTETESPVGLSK
Summary of the method: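 Chimeric RORg-Gal4 transactivation in transfected HepG2; 24 h exposure; RT-PCR/capillary electrophoresis readout of reporter mRNA, DMSO baseline.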

[8] = biological target: Peroxisome proliferator-activated receptor gamma (Homo sapiens) (UniProt P37231); experiment: ATG_PPARg_TRANS: Attagene TRANS-FACTORIAL HepG2 Assay for human Peroxisome Proliferator-activated Receptor-gamma (PPARg) (AID 2283007)
Peroxisome proliferator-activated receptor gamma (Homo sapiens), sequence (P37231 whole entry, looked up, the tested form may be a part): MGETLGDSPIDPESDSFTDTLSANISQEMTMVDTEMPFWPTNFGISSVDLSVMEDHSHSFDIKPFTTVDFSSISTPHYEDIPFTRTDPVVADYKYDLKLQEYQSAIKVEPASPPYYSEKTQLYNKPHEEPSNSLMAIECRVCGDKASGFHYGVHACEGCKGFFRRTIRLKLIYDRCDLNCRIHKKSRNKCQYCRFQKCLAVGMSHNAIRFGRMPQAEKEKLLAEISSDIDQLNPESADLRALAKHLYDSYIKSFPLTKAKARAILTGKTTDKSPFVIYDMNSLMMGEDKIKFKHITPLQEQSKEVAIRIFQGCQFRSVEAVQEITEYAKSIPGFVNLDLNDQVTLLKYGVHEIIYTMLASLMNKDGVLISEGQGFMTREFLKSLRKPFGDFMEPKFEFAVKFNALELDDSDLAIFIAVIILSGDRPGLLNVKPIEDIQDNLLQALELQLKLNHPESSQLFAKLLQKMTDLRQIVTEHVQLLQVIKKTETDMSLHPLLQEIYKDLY
Summary of the method: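 HepG2 cells transiently transfected with multiplexed GAL4-UAS reporter units and exogenous chimeric NR-Gal4 proteins; reporter mRNA quantified after 24 h compound exposure by RT-PCR, fluorescent labelling, HpaI digestion and capillary electrophoresis; gain-of-signal fitted versus DMSO baseline.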

[9] = biological target: Nuclear receptor subfamily 1 group I member 2 (Homo sapiens) (UniProt O75469); experiment: ATG_PXR_TRANS: Attagene TRANS-FACTORIAL HepG2 Assay for human Pregnane X Receptor (PXR) (AID 2283008)
Nuclear receptor subfamily 1 group I member 2 (Homo sapiens), sequence (O75469 whole entry, looked up, the tested form may be a part): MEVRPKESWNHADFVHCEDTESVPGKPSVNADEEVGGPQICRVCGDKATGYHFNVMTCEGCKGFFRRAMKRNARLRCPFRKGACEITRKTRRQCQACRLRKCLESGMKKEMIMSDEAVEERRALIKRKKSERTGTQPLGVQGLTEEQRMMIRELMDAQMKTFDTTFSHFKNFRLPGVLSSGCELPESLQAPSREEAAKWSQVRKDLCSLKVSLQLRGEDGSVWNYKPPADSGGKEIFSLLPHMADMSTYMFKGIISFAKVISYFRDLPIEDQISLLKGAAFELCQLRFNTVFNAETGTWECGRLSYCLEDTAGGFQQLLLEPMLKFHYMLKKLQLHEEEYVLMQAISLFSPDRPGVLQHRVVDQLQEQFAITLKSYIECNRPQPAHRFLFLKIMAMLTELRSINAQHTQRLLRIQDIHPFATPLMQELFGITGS
Summary of the method: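 Fluorescence intensity of FAM-labelled, HpaI-digested reporter amplicons, separated by capillary electrophoresis, quantifies induction. HepG2 cells with PXR-Gal4 trans-reporter system were exposed 24 h; DMSO defines baseline.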

[10] = biological target: Retinoic acid receptor RXR-alpha (Homo sapiens) (UniProt P19793); experiment: ATG_RXRa_TRANS: Attagene TRANS-FACTORIAL HepG2 Assay for human Retinoid X Receptor alpha (RXRa) (AID 2283012)
Retinoic acid receptor RXR-alpha (Homo sapiens), sequence (P19793 whole entry, looked up, the tested form may be a part): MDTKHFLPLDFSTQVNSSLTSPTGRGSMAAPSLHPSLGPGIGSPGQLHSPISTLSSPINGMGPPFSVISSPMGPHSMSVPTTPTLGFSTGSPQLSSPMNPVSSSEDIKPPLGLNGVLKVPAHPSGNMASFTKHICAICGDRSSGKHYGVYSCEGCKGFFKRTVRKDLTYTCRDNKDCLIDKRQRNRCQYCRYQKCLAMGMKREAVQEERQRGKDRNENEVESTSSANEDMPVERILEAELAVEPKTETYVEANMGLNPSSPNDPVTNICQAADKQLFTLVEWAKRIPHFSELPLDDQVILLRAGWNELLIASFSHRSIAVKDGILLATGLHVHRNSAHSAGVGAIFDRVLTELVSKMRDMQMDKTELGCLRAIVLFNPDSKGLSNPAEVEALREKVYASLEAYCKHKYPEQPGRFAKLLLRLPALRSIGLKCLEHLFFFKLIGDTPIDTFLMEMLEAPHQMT
Summary of the method: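 HepG2 cells transiently transfected with GAL4-UAS reporter units and chimeric RXRa-Gal4 protein, treated 24 h. Reporter mRNA measured by RT-PCR, fluorescent labelling, HpaI digestion and capillary electrophoresis. Induction fitted against DMSO.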

[11] = biological target: human Thyroid Receptor alpha (THRa1), THRA (gene 7067) (UniProt P10827); experiment: ATG_THRa1_TRANS: Attagene TRANS-FACTORIAL HepG2 Assay for human Thyroid Receptor alpha (THRa1) (AID 2283014)
Summary of the method: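 Measured here is mRNA from a GAL4-UAS reporter in transfected HepG2 cells carrying a Gal4-fused receptor, 24 h post-dose. DMSO served as negative control and baseline.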

[12] = biological target: human Peroxisome Proliferator-activated Receptor delta (PPARd), PPARD (gene 5467) (UniProt Q03181); experiment: ATG_PPARd_TRANS: Attagene TRANS-FACTORIAL HepG2 Assay for human Peroxisome Proliferator-activated Receptor delta (PPARd) (AID 2283002)
human Peroxisome Proliferator-activated Receptor delta (PPARd), PPARD (gene 5467), sequence (Q03181 whole entry, looked up, the tested form may be a part): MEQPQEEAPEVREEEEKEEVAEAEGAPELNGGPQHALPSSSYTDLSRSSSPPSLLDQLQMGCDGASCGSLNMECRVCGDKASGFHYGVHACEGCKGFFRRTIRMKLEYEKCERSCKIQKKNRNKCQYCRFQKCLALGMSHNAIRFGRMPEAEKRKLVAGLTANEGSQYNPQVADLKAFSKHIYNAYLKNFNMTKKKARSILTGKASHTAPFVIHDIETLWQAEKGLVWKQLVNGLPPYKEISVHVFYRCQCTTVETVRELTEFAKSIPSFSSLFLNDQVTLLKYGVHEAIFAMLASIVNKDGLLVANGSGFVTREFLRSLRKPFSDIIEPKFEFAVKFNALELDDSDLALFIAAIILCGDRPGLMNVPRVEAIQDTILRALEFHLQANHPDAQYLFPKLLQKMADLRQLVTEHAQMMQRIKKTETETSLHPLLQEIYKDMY
Summary of the method: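 Read-out is induced reporter mRNA, quantified by RT-PCR with fluorescent labelling and capillary electrophoresis after 24 h dosing. Cells are HepG2 transiently carrying multiple GAL4-UAS reporter units driven by exogenous NR-GAL4 chimeras; DMSO serves as baseline.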

Measured: AC50

CCCCCCCOC(=O)c1ccc(O)cc1
active: [5] 11.1 µM
inactive: [1] | [2] | [3] | [4]

C=C(C)[C@@H]1CC=C(C)CC1
inactive: [1] | [3] | [6] | [7] | [5]

O=C(Nc1ccccc1)c1cc(Cl)ccc1O
active: [8] 13 µM
not listed: [6] | [7] | [12]
inactive: all other assays above

C=CCCCCCCCCOC(C)=O
inactive: [1] | [8] | [9] | [7] | [10] | [5] | [11]

CC(=O)C(C)C
inactive: [1] | [2] | [3] | [8] | [9] | [6] | [10]

C=C(C)C1CC=C(C)CC1 (configuration not stated)
inactive: [1] | [9] | [7] | [5]

CC1=CCC2CC1C2(C)C (configuration not stated)
inactive: [1] | [2] | [3] | [9] | [4] | [6] | [5]

N#CC1(N)CCCCC1
inactive: [1] | [8] | [4] | [6] | [10] | [5]

O=S(=O)(O)c1ccc(N=Nc2c(O)ccc3ccccc23)cc1
not listed: [6] | [9] | [11] | [12]
inactive: all other assays above

CN(C)c1ccc2nc3ccc(=[N+](C)C)cc-3sc2c1
active: [8] 12.1 µM | [9] 10.3 µM
inactive: [1] | [2] | [3] | [6] | [11]

CCCCCCCC(=O)OCC
inactive: [1] | [8] | [9] | [5]

CCc1cccc(C)c1N
inactive: [1] | [2] | [3] | [8] | [9] | [5]

COc1ccc(-c2coc3cc(O)cc(O)c3c2=O)cc1
inactive: [2] | [3] | [10] | [11]
active: [1] 7.31 µM | [8] 27.1 µM | [9] 26.6 µM

C=CC(C)(O)CC/C=C(\C)CC (configuration not stated)
active: [9] 6.12 µM
not listed: [1] | [6] | [7] | [11]
inactive: all other assays above

CCCCCCCCCCCC(=O)OCC
inactive: [1] | [4] | [7] | [5]

CCCC=C(C=O)CC
inactive: [1] | [9]

COC(Cc1ccccc1)OC
inactive: [1] | [8] | [6] | [7] | [11]

C=C(C)OC(C)=O
inactive: [1] | [9] | [4] | [7]

Nc1ccc(C(=O)OCCCOC(=O)c2ccc(N)cc2)cc1
active: [8] 33.4 µM | [9] 19.6 µM
inactive: [1] | [11]

O=C1CCCN1C1CCCCC1
inactive: [1] | [8] | [9] | [7] | [5]

CC(C)=CCCC(C)=CC#N
inactive: [1] | [2] | [9] | [10] | [5]

[Cl][Sc]([Cl])[Cl]
inactive: [1] | [3] | [9] | [4] | [7] | [11]

CC(=O)OCC=C(C)C
inactive: [1] | [3] | [8] | [9] | [5] | [11]

CC(=O)OC/C=C(/C)CCC=C(C)C
inactive: [1] | [3] | [8] | [9] | [6] | [10] | [5]

CCC(C)(O)CCCC(C)C (configuration not stated)
inactive: [1] | [8] | [9] | [5] | [11]

CC1=C(O)C(=O)C(C)O1 (configuration not stated)
inactive: [12] | [2] | [3] | [4] | [6] | [7] | [5]

CC(=O)OC1CCCCC1
inactive: [12] | [3] | [9] | [6] | [7] | [10]

CC1(C)CCC[C@]2(C)[C@H]3CC(=O)O[C@]3(C)CC[C@@H]12
active: [9] 6.22 µM
inactive: [12] | [3] | [8] | [4] | [10] | [5]

COc1cc(C)ccc1O
not listed: [1] | [2] | [4] | [7]
inactive: all other assays above

CC1CCC(C(C)(C)S)C(=O)C1 (configuration not stated)
active: [8] 81.1 µM | [9] 1.89 µM
inactive: [12] | [10] | [5] | [11]

CC12CCC(CC1)C(C)(C)O2
inactive: [12] | [2] | [6] | [7] | [5]

CCC[Si](OC)(OC)OC
not listed: [1] | [6] | [8]
inactive: all other assays above

CCCCCCCCCC(C)=O
inactive: [12] | [8] | [9] | [10] | [5] | [11]

Oc1ccc(-c2ccccc2)c(Cl)c1
active: [8] 39.9 µM
inactive: [12] | [9] | [4] | [11]
